# Measurements reported in PubChem BioAssay (NCI).
# Compounds without any hit were thinned out: in the full panel of roughly 79,000, 15% have a hit. Activity calls are given as the source filed them. No stated cut-off is given here; in the data, active means growth inhibition above about 70%; inactive means the rest.
# Assay: NCI Yeast Anticancer Drug Screen. Data for the bub3 strain (AID 167)
# Conditions: S. cerevisiae bub3 mutant strain, at 50.0 µM, stronger effect = higher value
# How it was run: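 Mutant yeast screening strain plus compound; vehicle-treated cultures serve as the 0% inhibition reference.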
row,Structure (SMILES),growth inhibition
1,CCC/C(=N/NC(=O)C1CCCO1)c1ccccc1 (stereo not given),7.5% (inactive)
2,O=C(Cc1ccc([N+](=O)[O-])cc1)ON1C(=O)CCC1=O,-20.1% (inactive)
3,c1ccc(CCc2nc3ccccc3[nH]2)cc1,-37.1% (inactive)
4,COc1cccc(/C=C/C(=O)c2sc(C(N)=S)nc2C)c1O,-3.75% (inactive)
5,O=C1N2Cc3c4ccc5c3CN3C(=O)N6Cc7c(ccc(c7CN1C6(c1ccccc1)C23c1ccccc1)OCCOCCNCCOCCO4)OCCOCCNCCOCCO5 (stereo not given),-16.2% (inactive)
6,O=C1OC(/C=C/c2ccccc2)=NC/1=C\C=C\c1ccccc1,6.15% (inactive)
7,CCOc1ccc(CO)cc1,-8.95% (inactive)
8,CC(=O)OC1(C(=O)OCC2CCCO2)CCCC1 (stereo not given),25.8% (inactive)
9,O=c1c2c(oc(=Nc3ccccc3)n1-c1ccccc1)CC1(CCCCC1)C2,-10.9% (inactive)
10,CC(=O)N1N=C(c2ccc(OCC(O)CN3CCN(CC(O)COc4ccc(C5=NN(C(C)=O)C(c6ccccc6)C5)cc4)CC3)cc2)CC1c1ccccc1 (stereo not given),-25.9% (inactive)
11,NC(=O)NC(=O)Cc1ccc([N+](=O)[O-])cc1,6.25% (inactive)
12,CCOC(=O)CC1(c2ccccc2)OC(=O)c2ccccc21 (stereo not given),16.9% (inactive)
13,[O-]c1c(Cl)c(Cl)c(O[P+](c2ccccc2)(c2ccccc2)c2ccccc2)c(Cl)c1Cl,99% (active)
14,O=C(NC(Cc1ccc(O)cc1)C(=O)O)SCc1ccccc1 (stereo not given),22.9% (inactive)
15,CCC(=O)c1c(O)cc(O)cc1O,2.5% (inactive)
16,CC=NC(C)(C)C,3.3% (inactive)
17,CCCCOc1ccc(Br)cc1,3.1% (inactive)
18,CC(C)NC(=O)N(C(=O)C(F)(F)F)C(C)C,2.1% (inactive)
19,CC(C)CNc1ncnc2c1cnn2C,9.8% (inactive)
20,CC(C)(O)C(c1ccccc1)S(=O)(=O)O (stereo not given),-0.45% (inactive)

row,Structure (SMILES),growth inhibition
1,CN(C)C(=O)/C=C/C(=O)O (tested in a mixture with another compound),16.8% (inactive)
2,CC1(C)CCCCCCC2CC2CCCCCC(C)(C)C1=O (stereo not given),-11.5% (inactive)
3,Nc1ncnc2c1[nH]c(=S)n2C1OC(CO)C(O)C1O (stereo not given),4% (inactive)
4,CCOc1ccccc1C(=O)OCCCc1ccccc1,25.2% (inactive)
5,Cc1cc(Cl)ncc1[N+](=O)[O-],-9.65% (inactive)
6,Clc1ccc(C2=CSC3=NCCN23)cc1,16.4% (inactive)
7,COc1ccc2[nH]c(=O)c(C(C)=O)c(O)c2c1,7.15% (inactive)
8,Cc1ccccc1NCc1ccccc1,0.35% (inactive)
9,N#Cc1c2ccccc2c(C#N)c2ccccc12,1.3% (inactive)
10,O=c1[nH]c2cc([N+](=O)[O-])ccc2nc1/C(=N/Nc1ccccc1)C(O)c1ccc(C(O)/C(=N\Nc2ccccc2)c2cnc3cc([N+](=O)[O-])ccc3n2)cc1 (stereo not given),-6.45% (inactive)
11,CCC(C)[N-]c1cccc[n+]1[O-].CCC(C)[N-]c1cccc[n+]1[O-].[Cu+2] (stereo not given),-18.3% (inactive)
12,COc1ccc2c(c1)nc1n2C(N)=Nc2ccccc2S1,58% (inactive)
13,CCOC(=O)NC(=O)c1cn(CCSCCOC(=O)NCCCCCCNC(=O)OCCSCCn2cc(C(=O)NC(=O)OCC)c(=O)[nH]c2=O)c(=O)[nH]c1=O,-51.2% (inactive)
14,C#CCOC(=O)[C@@H](C)c1ccc2cc(OC)ccc2c1,36.6% (inactive)
15,C[Si](C)(C)O/C=C1/CCOC1=O,-39.8% (inactive)
16,CCN(CC)C(=S)SCCCS(=O)(=O)O,22.3% (inactive)
17,OCCSCCCCCCSCCO,2.7% (inactive)
18,CC(NNC(=S)N1CCC(c2ccccc2)CC1)c1ccc2ccccc2n1 (stereo not given),-2% (inactive)
19,CN(C)c1ccc(C2N(C)CCN2C)cc1,-7.5% (inactive)
20,O=[N+]([O-])c1ccc(-c2nc3ccncc3[nH]2)cc1,-6.85% (inactive)

# Assay: NCI Yeast Anticancer Drug Screen. Data for the mlh1 rad18 strain (AID 175)
# Conditions: S. cerevisiae mlh1 rad18 strain growth inhibition; at 50.0 µM; stronger effect = higher value
# How it was run: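 Vehicle-treated cultures served as the reference for growth inhibition in a yeast strain carrying DNA damage repair alterations exposed to each compound.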
row,Structure (SMILES),growth inhibition
1,CCC/C(=N/NC(=O)C1CCCO1)c1ccccc1 (stereo not given),26% (inactive)
2,O=C(Cc1ccc([N+](=O)[O-])cc1)ON1C(=O)CCC1=O,6% (inactive)
3,c1ccc(CCc2nc3ccccc3[nH]2)cc1,-10.9% (inactive)
4,COc1cccc(/C=C/C(=O)c2sc(C(N)=S)nc2C)c1O,7.6% (inactive)
5,O=C1N2Cc3c4ccc5c3CN3C(=O)N6Cc7c(ccc(c7CN1C6(c1ccccc1)C23c1ccccc1)OCCOCCNCCOCCO4)OCCOCCNCCOCCO5 (stereo not given),-30.1% (inactive)
6,O=C1OC(/C=C/c2ccccc2)=NC/1=C\C=C\c1ccccc1,-1.65% (inactive)
7,CCOc1ccc(CO)cc1,-38.8% (inactive)
8,CC(=O)OC1(C(=O)OCC2CCCO2)CCCC1 (stereo not given),6.9% (inactive)
9,O=c1c2c(oc(=Nc3ccccc3)n1-c1ccccc1)CC1(CCCCC1)C2,-4.2% (inactive)
10,CC(=O)N1N=C(c2ccc(OCC(O)CN3CCN(CC(O)COc4ccc(C5=NN(C(C)=O)C(c6ccccc6)C5)cc4)CC3)cc2)CC1c1ccccc1 (stereo not given),-3.8% (inactive)
11,NC(=O)NC(=O)Cc1ccc([N+](=O)[O-])cc1,-0.35% (inactive)
12,CCOC(=O)CC1(c2ccccc2)OC(=O)c2ccccc21 (stereo not given),-11.2% (inactive)
13,[O-]c1c(Cl)c(Cl)c(O[P+](c2ccccc2)(c2ccccc2)c2ccccc2)c(Cl)c1Cl,99.2% (active)
14,O=C(NC(Cc1ccc(O)cc1)C(=O)O)SCc1ccccc1 (stereo not given),-12% (inactive)
15,CCC(=O)c1c(O)cc(O)cc1O,-25% (inactive)
16,CC=NC(C)(C)C,-18.9% (inactive)
17,CCCCOc1ccc(Br)cc1,-15.1% (inactive)
18,CC(C)NC(=O)N(C(=O)C(F)(F)F)C(C)C,7.5% (inactive)
19,CC(C)CNc1ncnc2c1cnn2C,-8.45% (inactive)
20,CC(C)(O)C(c1ccccc1)S(=O)(=O)O (stereo not given),48.5% (inactive)

row,Structure (SMILES),growth inhibition
1,CN(C)C(=O)/C=C/C(=O)O (tested in a mixture with another compound),-20.8% (inactive)
2,CC1(C)CCCCCCC2CC2CCCCCC(C)(C)C1=O (stereo not given),24.1% (inactive)
3,Nc1ncnc2c1[nH]c(=S)n2C1OC(CO)C(O)C1O (stereo not given),0.15% (inactive)
4,CCOc1ccccc1C(=O)OCCCc1ccccc1,15.4% (inactive)
5,Cc1cc(Cl)ncc1[N+](=O)[O-],5.75% (inactive)
6,Clc1ccc(C2=CSC3=NCCN23)cc1,1.25% (inactive)
7,COc1ccc2[nH]c(=O)c(C(C)=O)c(O)c2c1,7.85% (inactive)
8,Cc1ccccc1NCc1ccccc1,23.1% (inactive)
9,N#Cc1c2ccccc2c(C#N)c2ccccc12,-12.3% (inactive)
10,O=c1[nH]c2cc([N+](=O)[O-])ccc2nc1/C(=N/Nc1ccccc1)C(O)c1ccc(C(O)/C(=N\Nc2ccccc2)c2cnc3cc([N+](=O)[O-])ccc3n2)cc1 (stereo not given),-4.3% (inactive)
11,CCC(C)[N-]c1cccc[n+]1[O-].CCC(C)[N-]c1cccc[n+]1[O-].[Cu+2] (stereo not given),-18.4% (inactive)
12,COc1ccc2c(c1)nc1n2C(N)=Nc2ccccc2S1,36.5% (inactive)
13,CCOC(=O)NC(=O)c1cn(CCSCCOC(=O)NCCCCCCNC(=O)OCCSCCn2cc(C(=O)NC(=O)OCC)c(=O)[nH]c2=O)c(=O)[nH]c1=O,23.2% (inactive)
14,C#CCOC(=O)[C@@H](C)c1ccc2cc(OC)ccc2c1,43% (inactive)
15,C[Si](C)(C)O/C=C1/CCOC1=O,-45% (inactive)
16,CCN(CC)C(=S)SCCCS(=O)(=O)O,8.75% (inactive)
17,OCCSCCCCCCSCCO,5.8% (inactive)
18,CC(NNC(=S)N1CCC(c2ccccc2)CC1)c1ccc2ccccc2n1 (stereo not given),26.9% (inactive)
19,CN(C)c1ccc(C2N(C)CCN2C)cc1,-12.8% (inactive)
20,O=[N+]([O-])c1ccc(-c2nc3ccncc3[nH]2)cc1,-12.6% (inactive)
